For 30 compounds, Potency, max response and outcome results are on record in PubChem BioAssay (NCATS).

The structures appear in SMILES notation. Results filed as inconclusive are left out. Active and inactive are the calls of the source. The call rests on the fitted dose curve; in most records, active means well fitted inhibition curve with a large enough effect; inconclusive means small, poorly fitted or top-dose-only effect; inactive means flat fitted curve, though single readings scatter.
On the % scale 0 is the no-effect control and ±100 the full control effect; potency means the concentration at half of the fitted maximal effect.

One assay relates to HEK293. Kind of assay: Cytotoxic Profiling of Annotated Libraries Using Quantitative High-Throughput Screening (AID 1296008). Further: nearly all actives have a fitted effect of over 60% in size. As to conditions: Five cell lines viability, CellTiter-Glo ATP luminescence, 48-72 h; max response: active compounds read low. In short, it runs like this:
(§1)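 Cytotoxicity was measured as CellTiter-Glo ATP luminescence, read after 10 min at room temperature. Compound treatment of the cells lasted 48 or 72 hr at 37 degrees Celsius in a qHTS format.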
With `CC1=CC2OC3CC(O)[C@](C)([C@@]2(C)C(O)C1=O)[C@]31CO1` (some centres undefined), the Potency was 5.17 µM (active). For the compound `CC[C@H](O)[C@@H](C)[C@H]1O[C@@H]1C[C@H](C)/C=C/C=C(\C)[C@H]1OC(=O)C[C@H](O)CC[C@@](C)(O)[C@@H](OC(C)=O)/C=C/[C@@H]1C`, the Potency is 0.0041 µM (active).

With `COC(=O)C12C(=O)C(C)(O)C(=O)C1(C)C(C)=CC1C34CCC(OC3=O)C(C)(C)C4CCC12C` (centres undefined), the max response is -13.4% (inactive). In the case of `C=C1C2(C)CC3C(C)(O)C4=CC(=O)OC(C)(C)C4=CCC3(C)C13C(=O)OC(C)C3(O)C2=O` (centres undefined), the max response was -2.5% (inactive). For the compound `Fc1cc(F)c2c(c1)C1C=CCC1C(c1cccnc1)N2` (centres undefined), the Potency is 23.1 µM (active). `C[C@]12CC[C@H](O)C[C@@H]1CC[C@@H]1[C@@H]2CC[C@]2(C)[C@@H](C3=CC(=O)OC3)CC[C@]12O`: the Potency was 5.08 µM (active).

`CC1=CC(=O)[C@@H](O)[C@@]2(C)C1C[C@H]1OC(=O)[C@H](O)[C@@]3(O)[C@@H](C)[C@@H](O)[C@H](O)C2[C@@]13C` (some centres undefined): the Potency was 2.02 µM (active). For `c1ccc([C@@H]2C[C@H]2NC2CCNCC2)cc1`, the max response was -16.2% (inactive).

A further assay has as its system HaCat. Described as above. Conditions: Five cell lines viability, CellTiter-Glo ATP luminescence, 48-72 h; max response: active compounds read low. In short, it runs like this: as §1
(In general: Cellular ATP, detected with luciferase, serves as a proxy for viable cell number.)
`CN1CCCCC1Cn1cc(C(=O)c2cc([N+](=O)[O-])ccc2I)c2ccccc21` (centres undefined): the outcome was inactive. For `CC12CCC3C(C1)c1c(cc(O)c(C(=O)c4ccccc4)c1OC3(C)C)O2` (centres undefined), the max response is -1.85% (inactive). The same measure, in the same setting: the result for `CN1C(=O)[C@@H](Cc2c[nH]c3ccccc23)N=C(c2ccccc2F)c2ccccc21` reads -23.4% (inactive); that for `CN1C(=O)N(c2ccc(C#N)c(C(F)(F)F)c2)C(=O)[C@@]1(CO)c1ccccc1`, 0.274% (inactive); that for `CCCCCn1cc(C(=O)Oc2cccc3cccnc23)c2ccccc21`, 2.86% (inactive). Take `CN=C(NS(=O)(=O)c1ccc(Cl)cc1)N1C[C@H](c2ccccc2)C(c2ccc(Cl)cc2)=N1`: the max response was -7.89% (inactive).

`CN(Cc1cccc(-c2ccncc2)c1)C(=O)Oc1ccc(-c2ccc(C(N)=O)cc2)cc1`: the result was inactive. `CN(C(=O)C(c1ccccc1)c1ccccc1)[C@H](CN1CC[C@H](O)C1)c1ccccc1`: the outcome was inactive.

For `CCOc1ccc(Oc2ccc(OCc3cc(F)ccc3F)cc2)c(N)c1`, the max response is -5.94% (inactive). In the case of `Cc1ccc2c(c1)[C@H]1CN(C)CC[C@H]1N2C(=O)CSc1nnnn1-c1ccc(Cl)cc1`, the call was inactive.

In the case of `CCCN(CCC)[C@@H]1CCc2ccc3[nH]c(C#N)cc3c2C1`, the outcome was inactive. `CC(=O)OC[C@]12[C@H](OC(C)=O)C(=O)[C@@H]3[C@@H](O)[C@@]14O[C@@]3(C)COC(=O)c1cccnc1[C@@H](C)[C@H](C)C(=O)O[C@@H]([C@H](OC(C)=O)[C@@H]2OC(C)=O)[C@]4(C)O`: the call was inactive. `Cc1c(N[C@@H](c2nnc(-c3ccc(C#N)cc3)o2)[C@H](C)O)ccc(C#N)c1Cl`: the max response is -11% (inactive). With `COc1ccc2c(c1)c(CCN(C)C)cn2S(=O)(=O)c1ccccc1`, the compound was called inactive.

Another assay deals with KB-3-1. The description is as above. As to conditions: Five cell lines viability, CellTiter-Glo ATP luminescence, 48-72 h; max response: active compounds read low. An outline of the steps: as §1
For the compound `CC(C)[C@H](NC(=O)c1nn(Cc2ccc(F)cc2)c2ccccc12)C(N)=O`, the max response is 0.24% (inactive). In the case of `COC1CCCC(C)OC(=O)Cc2cc(O)cc(O)c2C(=O)C1` (centres undefined), the Potency is 4.04 µM (active).

Consider `CN1CCCCC1Cn1cc(C(=O)c2cc([N+](=O)[O-])ccc2I)c2ccccc21` (centres undefined), for which the max response is 6.42% (inactive). With `CC12CCC3C(C1)c1c(cc(O)c(C(=O)c4ccccc4)c1OC3(C)C)O2` (centres undefined), the max response was -6.92% (inactive). With `CN1C(=O)[C@@H](Cc2c[nH]c3ccccc23)N=C(c2ccccc2F)c2ccccc21`, the max response was -7.12% (inactive). In the case of `C=C(C)C(=O)O[C@H]1[C@@H]2[C@H](C)C(=O)O[C@@H]2C[C@@H](C)[C@@H]2C=CC(=O)[C@]21C`, the Potency was 3.21 µM (active). For the compound `CCN1C[C@]2(COC)CC[C@H](O)[C@@]34C5C[C@@H]6[C@@H](OC)C[C@@](OC(C)=O)(C5[C@@H]6OC(C)=O)[C@H]([C@H](OC)C23)[C@@H]14` (some centres undefined), the max response is -0.111% (inactive). With `CN1C(=O)N(c2ccc(C#N)c(C(F)(F)F)c2)C(=O)[C@@]1(CO)c1ccccc1`, the max response was 2.44% (inactive). Turning to `CC(=O)O[C@H]1C[C@]2(O)[C@@H]3CC[C@@H]4C[C@@H](O)CC[C@]4(C)[C@H]3CC[C@]2(C)[C@H]1c1ccc(=O)oc1`, the Potency is 0.058 µM (active). For `CCCCCn1cc(C(=O)Oc2cccc3cccnc23)c2ccccc21`, the max response is -8.4% (inactive). The same measure, in the same setting: the value for `CN=C(NS(=O)(=O)c1ccc(Cl)cc1)N1C[C@H](c2ccccc2)C(c2ccc(Cl)cc2)=N1` was -19.1% (inactive).

`COC1CC(O[C@H]2CC[C@@]3(C)C(CCC4C3CC[C@]3(C)C(C5=CC(=O)OC5)CCC43O)C2)OC(C)C1OC1OC(COC2OC(CO)C(O)C(O)C2O)C(O)C(O)C1O` (some centres undefined): the Potency is 2.76 µM (active). In the case of `C=C(C)[C@@]12O[C@@H]1[C@@]1(C)C(=CC2=O)CC[C@@H](OC(C)=O)[C@@H]1C`, the Potency is 13 µM (active). Still for that read-out and setting: the result for `CN1Cc2c(ccc3c2OCO3)[C@@H]2[C@H]1c1cc3c(cc1C[C@@H]2O)OCO3` reads 2.86 µM (active).

Take `CN(Cc1cccc(-c2ccncc2)c1)C(=O)Oc1ccc(-c2ccc(C(N)=O)cc2)cc1`: the max response was 1.21% (inactive). For the compound `CN(C(=O)C(c1ccccc1)c1ccccc1)[C@H](CN1CC[C@H](O)C1)c1ccccc1`, the max response is -3.45% (inactive). For `COC(=O)C12C(=O)C(C)(O)C(=O)C1(C)C(C)=CC1C34CCC(OC3=O)C(C)(C)C4CCC12C` (centres undefined), the max response was -12.2% (inactive). Same read-out and setting: the value for `CCOc1ccc(Oc2ccc(OCc3cc(F)ccc3F)cc2)c(N)c1` was -0.382% (inactive); that for `Cc1ccc2c(c1)[C@H]1CN(C)CC[C@H]1N2C(=O)CSc1nnnn1-c1ccc(Cl)cc1` was -5.2% (inactive); that for `C=C1C2(C)CC3C(C)(O)C4=CC(=O)OC(C)(C)C4=CCC3(C)C13C(=O)OC(C)C3(O)C2=O` (centres undefined) was -10.5% (inactive). `Fc1cc(F)c2c(c1)C1C=CCC1C(c1cccnc1)N2` (centres undefined): the Potency was 4.61 µM (active). For `CCCN(CCC)[C@@H]1CCc2ccc3[nH]c(C#N)cc3c2C1`, the call was inactive. In the case of `CC1=CC(=O)[C@@H](O)[C@@]2(C)C1C[C@H]1OC(=O)[C@H](O)[C@@]3(O)[C@@H](C)[C@@H](O)[C@H](O)C2[C@@]13C` (some centres undefined), the Potency was 6.4 µM (active).

For `c1ccc([C@@H]2C[C@H]2NC2CCNCC2)cc1`, the max response is -11.5% (inactive). For the compound `CC(=O)OC[C@]12[C@H](OC(C)=O)C(=O)[C@@H]3[C@@H](O)[C@@]14O[C@@]3(C)COC(=O)c1cccnc1[C@@H](C)[C@H](C)C(=O)O[C@@H]([C@H](OC(C)=O)[C@@H]2OC(C)=O)[C@]4(C)O`, the max response is 7.87% (inactive).

For the compound `Cc1c(N[C@@H](c2nnc(-c3ccc(C#N)cc3)o2)[C@H](C)O)ccc(C#N)c1Cl`, the max response was -17.4% (inactive). Turning to `COc1ccc2c(c1)c(CCN(C)C)cn2S(=O)(=O)c1ccccc1`, the max response is -1.74% (inactive).
